Each structure is given as a SMILES string. Calls of active or inactive are those of the source. Unless noted, how the calls were made is not given here.

The nature of test [1]: anti-His antibody binders, primary screen, artefact control for SMM control protein annotation, biochemical, small-molecule microarray, 635 nm fluorescence (AID 1128).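 Further: score merges feature fluorescence with signal-to-noise for each printed compound spot.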 The conditions noted are these: anti-His Alexa647 antibody binding, higher = more signal.
For test [2], the system named is Human papillomavirus type 1a E7 protein (residues 1-88). The experiment in a line: HPV1a E7 small-molecule binders, primary screen, biochemical, small-molecule microarray, residues 1-88, 635 nm (AID 1129). Particulars: small-molecule microarray binding, fluorescence 635 nm; higher = more signal.
For test [3], the target named is Focal adhesion kinase 1 (Homo sapiens) (UniProt Q05397). Briefly: small-molecule microarray binders of FAK, primary screen, biochemical, 635/667 nm fluorescence, BSA, DTT (AID 1130).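 Further: composite of spot emission at 667 nm and signal to noise over triplicate slides.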 Particulars: PTK2 binding, 635 nm fluorescence, higher = more signal.
Sequence of Focal adhesion kinase 1 (Homo sapiens) (Q05397 whole entry, looked up): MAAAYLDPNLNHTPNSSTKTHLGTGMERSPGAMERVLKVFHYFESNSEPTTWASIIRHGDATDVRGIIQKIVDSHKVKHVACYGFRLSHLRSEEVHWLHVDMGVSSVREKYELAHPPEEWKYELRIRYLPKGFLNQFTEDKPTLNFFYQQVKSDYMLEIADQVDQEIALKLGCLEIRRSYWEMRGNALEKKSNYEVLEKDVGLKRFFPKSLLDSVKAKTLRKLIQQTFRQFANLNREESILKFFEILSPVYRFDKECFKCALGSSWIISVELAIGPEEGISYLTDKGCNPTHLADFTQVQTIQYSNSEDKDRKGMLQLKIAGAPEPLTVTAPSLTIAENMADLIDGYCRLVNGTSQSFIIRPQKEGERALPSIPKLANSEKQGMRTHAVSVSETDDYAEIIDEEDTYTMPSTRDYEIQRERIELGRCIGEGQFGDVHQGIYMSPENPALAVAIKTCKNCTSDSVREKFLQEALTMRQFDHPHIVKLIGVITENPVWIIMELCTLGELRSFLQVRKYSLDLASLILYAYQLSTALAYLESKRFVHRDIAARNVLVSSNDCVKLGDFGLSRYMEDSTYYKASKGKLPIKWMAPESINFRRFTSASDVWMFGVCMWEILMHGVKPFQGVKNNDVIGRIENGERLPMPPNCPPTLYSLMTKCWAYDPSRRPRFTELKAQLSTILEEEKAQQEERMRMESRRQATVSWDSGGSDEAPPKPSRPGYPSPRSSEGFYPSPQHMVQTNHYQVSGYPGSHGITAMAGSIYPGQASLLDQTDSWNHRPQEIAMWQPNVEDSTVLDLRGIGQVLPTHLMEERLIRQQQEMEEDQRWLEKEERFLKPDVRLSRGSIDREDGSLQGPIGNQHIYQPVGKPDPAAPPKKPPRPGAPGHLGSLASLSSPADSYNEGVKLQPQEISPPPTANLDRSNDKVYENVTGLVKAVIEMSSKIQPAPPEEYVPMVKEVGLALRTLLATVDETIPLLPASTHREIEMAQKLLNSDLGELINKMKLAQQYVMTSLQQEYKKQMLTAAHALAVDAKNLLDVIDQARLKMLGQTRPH
For test [4], the system named is Fibrinogen (Alexa647-labelled). Briefly: fibrinogen binders on compound microarrays, profiling panel, artefact control for SMM control-protein annotation, biochemical, small-molecule microarray, 635/667 nm fluorescence (AID 1131).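 Further: z-score merges 667 nm fluorescence with per-spot signal-to-noise over triplicate slides.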 The conditions noted are these: fibrinogen-A647 binding fluorescence, higher = more signal.
Test [5] concerns the target Follistatin (Homo sapiens) (UniProt P19883). Briefly: follistatin binders on small-molecule microarrays, primary screen, biochemical, small-molecule microarray, 635/667 nm fluorescence (AID 1132). The conditions noted are these: FST binding, 635 nm fluorescence, higher = more signal.
Test [6] deals with Fibroblast growth factor 2 (Homo sapiens) (UniProt P09038). The experiment in a line: FGF2 binders on small-molecule microarrays, primary screen, biochemical, small-molecule microarray, 635/667 nm fluorescence (AID 1133). Particulars: small-molecule microarray binding, FGF2, fluorescence 635/667; higher = more signal.
Sequence of Fibroblast growth factor 2 (Homo sapiens) (P09038 whole entry, looked up): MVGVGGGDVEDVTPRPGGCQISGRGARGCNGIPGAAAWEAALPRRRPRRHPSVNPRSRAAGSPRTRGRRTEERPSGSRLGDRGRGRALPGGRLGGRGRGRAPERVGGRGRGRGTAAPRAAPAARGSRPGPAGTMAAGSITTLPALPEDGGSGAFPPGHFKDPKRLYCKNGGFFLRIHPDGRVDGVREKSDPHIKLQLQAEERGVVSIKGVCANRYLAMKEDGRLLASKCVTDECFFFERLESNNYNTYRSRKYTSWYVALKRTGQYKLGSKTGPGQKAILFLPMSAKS
Test [7] is described as follows: mitochondrial membrane potential change in A549 cells, profiling panel, cell-based, JC-1 fluorescence, basal, 24 h, 100 nL (AID 1138).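 Further: A549 lung adenocarcinoma cells under basal conditions with no added stimulus; test concentration not given here.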 Particulars: higher = more signal.
Test [8] has as its system Lefty1. Briefly: Lefty1 binders on small-molecule microarrays, primary screen, biochemical, small-molecule microarray, 635/667 nm fluorescence (AID 1139). The conditions noted are these: small-molecule microarray binding, fluorescence 635/667; higher = more signal.
For test [9], the system named is wheat germ agglutinin (Triticum aestivum), Alexa647-labelled. The experiment in a line: wheat germ agglutinin binders on compound microarrays, profiling panel, artefact control for SMM control-protein annotation, biochemical, small-molecule microarray, 635/667 nm fluorescence (AID 1140).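 Further: score merges 667 nm feature emission with signal to noise over triplicate slides.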 Particulars: WGA-A647 binding, 635 nm fluorescence, higher = more signal.
For test [10], the target named is Luciferin 4-monooxygenase (Photinus pyralis) (UniProt P08659). Briefly: firefly luciferase enzyme inhibitors, primary screen, biochemical, luminescence, purified enzyme, 2006 set (AID 1141).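 Further: cell-free assay with purified firefly luciferase at 100 ng per well in PBS; test concentration not given here.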 Particulars: SteadyGlo luminescence, 30 min, higher = more signal, called active from +8 up or from −8 down.
Sequence of Luciferin 4-monooxygenase (Photinus pyralis) (P08659 whole entry, looked up): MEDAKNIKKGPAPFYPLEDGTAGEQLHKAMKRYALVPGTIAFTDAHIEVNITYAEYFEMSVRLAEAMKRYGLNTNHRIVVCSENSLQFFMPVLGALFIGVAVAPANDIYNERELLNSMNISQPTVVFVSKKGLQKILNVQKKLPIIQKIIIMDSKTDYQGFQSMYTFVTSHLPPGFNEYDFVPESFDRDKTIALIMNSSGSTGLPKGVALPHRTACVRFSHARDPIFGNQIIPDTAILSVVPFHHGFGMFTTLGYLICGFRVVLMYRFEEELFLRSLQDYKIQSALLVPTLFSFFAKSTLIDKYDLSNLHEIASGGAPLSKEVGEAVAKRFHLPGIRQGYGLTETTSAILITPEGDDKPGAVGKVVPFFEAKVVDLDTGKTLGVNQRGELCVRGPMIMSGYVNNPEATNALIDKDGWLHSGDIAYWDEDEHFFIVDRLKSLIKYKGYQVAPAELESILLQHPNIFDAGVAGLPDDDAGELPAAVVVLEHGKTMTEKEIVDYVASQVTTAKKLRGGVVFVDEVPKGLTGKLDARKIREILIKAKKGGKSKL
Test [11] concerns Wnt5a (protein binding on small-molecule microarray). Briefly: Wnt5a binders on small-molecule microarray, primary screen, biophysical, 635/667 nm fluorescence (AID 1142).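 Further: fluorescence read at 667 nm with signal to noise per printed feature.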 The conditions noted are these: 635 nm fluorescence, higher = more signal.
The nature of test [12]: cell viability in Huh7 cells, primary screen, cytotoxicity control for HCV replication inhibitor project, CellTiter-Glo luminescence, basal, 48 h (AID 1143).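 Further: Huh7 hepatoma cells carrying a hepatitis C replication reporter with no stimulus; test concentration not given here.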 The conditions noted are these: Huh7 HCV replicon, higher = more signal, called active from +8 up or from −8 down. Background: ATP-based viability assays read luminescence as a measure of living cells.
A short description of test [13]: P. aeruginosa biofilm formation inhibitors, primary screen, PAO1 strain, BacTiter-Glo luminescence, LB-PBS (AID 1144). The conditions noted are these: 12 h, higher = more signal.
Test [14] in a line: CREB reporter modulators without forskolin, primary screen, cell-based, PC12, CRE-LacZ reporter, unstimulated (AID 1145). Particulars: no forskolin, luminescence, 4.5 h, higher = more signal, called active from +8 up or from −8 down.
Test [15] can be described thus: CREB reporter modulators under forskolin, primary screen, cell-based, PC12, CRE-LacZ reporter, forskolin-stimulated (AID 1146).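 Further: PC12 cells with 6xCRE LacZ reporter stimulated by forskolin 10 µM; beta-galactosidase reporter signal reflecting CREB driven transcription.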 The conditions noted are these: luminescence, 4.5 h, higher = more signal, called active from +8 up or from −8 down.
In test [16] the target is Streptavidin (Streptomyces avidinii) (UniProt P22629). Briefly: streptavidin binders on small-molecule microarray, primary screen, artefact control for SMM compound annotation, biophysical, 635/667 nm fluorescence (AID 1147).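 Further: signal reflects streptavidin binding to arrayed compounds as a control protein.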 The conditions noted are these: streptavidin binding, higher = more signal.
Sequence of Streptavidin (Streptomyces avidinii) (P22629 whole entry, looked up): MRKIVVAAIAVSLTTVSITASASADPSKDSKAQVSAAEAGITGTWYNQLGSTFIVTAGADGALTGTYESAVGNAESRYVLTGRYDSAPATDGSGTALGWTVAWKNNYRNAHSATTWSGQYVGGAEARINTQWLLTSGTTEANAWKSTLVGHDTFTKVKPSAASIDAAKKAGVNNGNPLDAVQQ
Test [17] is described as follows: small-molecule binders of probe aInhba, primary screen, biochemical, small-molecule microarray, 635/667 nm fluorescence (AID 1148).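 Further: score merges 667nm spot fluorescence with signal-to-noise for antibody binding to printed compounds.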 Particulars: higher = more signal.
Test [18] addresses Torsin-1A (Homo sapiens) (UniProt O14656). The experiment in a line: torsin A binders from cell lysate, primary screen, small-molecule microarray, wild-type, 635/667 nm (AID 1149). Particulars: COS7 hTOR1A-WT lysate, 635 nm fluorescence, higher = more signal.
For test [19] the target is unchanged. Briefly: small-molecule binders of mutant TOR1A in lysate, primary screen, cell lysate, small-molecule microarray, COS7 lysate, 635/667 nm fluorescence (AID 1150).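 Further: score pools 667 nm emission and signal to noise measuring lysate protein binding.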 The conditions noted are these: COS7 hTOR1A mutant lysate, 635 nm fluorescence, higher = more signal.
The subject of test [20] is Sonic hedgehog protein (Shh). Briefly: small-molecule binders of Shh protein, primary screen, biochemical, small-molecule microarray, 635/667 nm fluorescence (AID 1151).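 Further: Shh protein binding to compounds spotted on small-molecule microarray slides; score combines spot fluorescence intensity with signal-to-noise across triplicate slides.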 The conditions noted are these: small-molecule microarray binding, 635 nm fluorescence; higher = more signal.

Sequence of Torsin-1A (Homo sapiens) (O14656 whole entry, looked up): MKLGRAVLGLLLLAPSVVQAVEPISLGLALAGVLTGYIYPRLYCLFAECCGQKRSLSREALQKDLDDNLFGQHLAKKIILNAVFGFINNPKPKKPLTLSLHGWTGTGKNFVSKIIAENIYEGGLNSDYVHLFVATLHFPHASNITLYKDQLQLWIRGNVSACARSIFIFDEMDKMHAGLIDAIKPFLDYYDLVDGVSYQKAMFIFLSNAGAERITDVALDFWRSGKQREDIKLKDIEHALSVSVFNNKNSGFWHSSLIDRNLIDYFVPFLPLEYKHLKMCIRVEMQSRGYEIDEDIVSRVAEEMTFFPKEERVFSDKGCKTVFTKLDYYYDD
Sequence of Follistatin (Homo sapiens) (P19883 whole entry, looked up): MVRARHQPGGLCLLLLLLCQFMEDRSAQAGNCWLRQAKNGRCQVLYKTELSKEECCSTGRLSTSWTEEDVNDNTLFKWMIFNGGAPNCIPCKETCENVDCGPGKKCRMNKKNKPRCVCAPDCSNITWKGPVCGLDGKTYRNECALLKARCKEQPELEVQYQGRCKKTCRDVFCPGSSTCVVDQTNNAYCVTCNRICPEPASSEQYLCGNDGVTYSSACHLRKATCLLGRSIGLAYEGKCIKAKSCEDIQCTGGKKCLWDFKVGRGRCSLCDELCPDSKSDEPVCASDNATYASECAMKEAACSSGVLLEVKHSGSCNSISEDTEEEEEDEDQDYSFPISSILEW

Turning to `COCCCNC(=O)[C@@]1(Cc2ccccc2I)c2ccccc2C(=O)N(Cc2ccccc2)[C@H]1c1ccc(CO)cc1`, the composite z-score in test [1] is 0.536; in test [2], -0.726; in test [3], -0.548; in test [4], -1.03; in test [5], -1.6; in test [6] it was -1.21. Moreover, the composite z-score is -1.94 in test [8]; -1.27 in test [9]; -0.433 in test [11]; -1.38 in test [16]; -0.176 in [17]; -0.79 in test [18]. Moreover, the composite z-score was -0.332 in test [19] and -0.892 in test [20]. The z-score in test [7] is 1.28; in test [10], -0.751 (inactive); in test [12], -2.44 (inactive); in [13], 0.202 (inactive); in test [14] it was 0.145 (inactive); in [15], -1.06 (inactive).

As to `Cc1ccc(S[C@]2(C(=O)NCc3ccccc3)CC(=O)N(Cc3cc(C(F)(F)F)cc(C(F)(F)F)c3)[C@@H]2c2ccc(CO)cc2)cc1`, the composite z-score in test [1] is -0.0768; in test [2], -0.469; in test [3] it was -0.187; in test [4] it was -1.25; in [5], 0.401; in test [6] it was -0.568. Besides, the composite z-score in test [8] is -0.0758; in [9] it was -1.01; in test [11], -0.492; in test [16], -0.684; in [17], -0.126; in [18] it was -1.3. In addition, the figures for the composite z-score in [19] and in [20] were -0.755 and 0.824, respectively. The z-score in test [7] is -0.0446; in [10], -0.372 (inactive); in [12], -0.0639 (inactive); in [13] it was 0.315 (inactive); in test [14], 0.829 (inactive); in test [15], 1.21 (inactive).

`COc1cc(CO)cc(I)c1O[C@H]1C=C(C(=O)NCCO)C[C@@H](N(CCc2cccc(F)c2)C(=O)CCC2CCCC2)[C@@H]1O`: the composite z-score in test [1] worked out at 2.62; in test [2], 1.19; in test [3], 0.218; in [4], 0.819; in [5], 1.46; in [6] it was 1.76. Moreover, the composite z-score was 1.49 in test [8]; 0.524 in [9]; 1.38 in test [11]; 0.628 in [16]; 0.0872 in test [17]; 0.727 in [18]. In addition, the figures for the composite z-score in test [19] and in [20] were 1.26 and 1.89, respectively. The z-score in [7] was -0.172; in test [10] it was 1.38 (inactive); in test [12], -6.09 (inactive); in [13], -0.986 (inactive); in test [14], 6.93 (inactive); in [15], -0.374 (inactive).

For `C=C(C)[C@@H]1CC=C(C(O)C2C=CC3C(=O)N(Cc4ccccc4)C(=O)C3N2n2cnnc2)CC1` (stereo not given in full), the composite z-score in test [1] was -0.087; in test [2] it was -0.124; in test [3], 0.0147; in test [4] it was 0.818; in test [5], 0.507; in test [6], -0.759. Moreover, the composite z-score is 0.551 in test [8]; 1.19 in [9]; -0.0115 in [11]; 0.258 in test [16]; 0.0314 in [17]; 0.0146 in test [18]. In addition, the composite z-score in test [19] is -0.388; in test [20], -0.408. The z-score is -1.11 in test [7]; 1.67 (inactive) in test [10]; -4.22 (inactive) in test [12]; -1.38 (inactive) in test [13]; 0.22 (inactive) in test [14]; -0.0578 (inactive) in test [15].

For `NC(=O)NCC#Cc1ccc2c(c1)[C@]1(C(=O)N2)[C@H](c2ccc(O)cc2)N2[C@H](c3ccccc3)[C@H](c3ccccc3)OC(=O)[C@H]2[C@@H]1C(=O)N1CCN(c2ncccn2)CC1`, the composite z-score is 1.05 in [1]; 0.855 in test [2]; -0.75 in test [3]; 0.486 in test [4]; 0.743 in test [5]; -0.0346 in test [6]. Besides, the composite z-score in test [8] was -0.112; in test [9] it was 0.297; in test [11] it was 0.0724; in test [16], 0.0219; in [17], 0.181; in test [18] it was -0.219. Also, the composite z-score is 0.412 in test [19] and -0.37 in test [20]. The z-score was -1.1 in [7]; -1.43 (inactive) in [10]; 0.449 (inactive) in test [12]; 0.185 (inactive) in test [13]; 1.21 (inactive) in [14]; 0.128 (inactive) in test [15].

Values taken from PubChem BioAssay.
